From PubChem
Many of the other results were omitted from the sample, so hits are more common in it than they were.
IDE exosite inh = exo-site inhibitors of human insulin-degrading enzyme | P14735 | purified IDE, FL-6b probe fluorescence polarization; stronger effect = lower value | AID 1259349 | z-score at 20 µM | 17,000 compounds, 6.3% hits;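 active = z-score of -3 or lower, meaning strong loss of probe binding signal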;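 also: His-tagged human IDE residues 42-1019 made in E. coli with 30 nM FL-6b probe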
Target sequence (P14735 42-1019 limits assumed): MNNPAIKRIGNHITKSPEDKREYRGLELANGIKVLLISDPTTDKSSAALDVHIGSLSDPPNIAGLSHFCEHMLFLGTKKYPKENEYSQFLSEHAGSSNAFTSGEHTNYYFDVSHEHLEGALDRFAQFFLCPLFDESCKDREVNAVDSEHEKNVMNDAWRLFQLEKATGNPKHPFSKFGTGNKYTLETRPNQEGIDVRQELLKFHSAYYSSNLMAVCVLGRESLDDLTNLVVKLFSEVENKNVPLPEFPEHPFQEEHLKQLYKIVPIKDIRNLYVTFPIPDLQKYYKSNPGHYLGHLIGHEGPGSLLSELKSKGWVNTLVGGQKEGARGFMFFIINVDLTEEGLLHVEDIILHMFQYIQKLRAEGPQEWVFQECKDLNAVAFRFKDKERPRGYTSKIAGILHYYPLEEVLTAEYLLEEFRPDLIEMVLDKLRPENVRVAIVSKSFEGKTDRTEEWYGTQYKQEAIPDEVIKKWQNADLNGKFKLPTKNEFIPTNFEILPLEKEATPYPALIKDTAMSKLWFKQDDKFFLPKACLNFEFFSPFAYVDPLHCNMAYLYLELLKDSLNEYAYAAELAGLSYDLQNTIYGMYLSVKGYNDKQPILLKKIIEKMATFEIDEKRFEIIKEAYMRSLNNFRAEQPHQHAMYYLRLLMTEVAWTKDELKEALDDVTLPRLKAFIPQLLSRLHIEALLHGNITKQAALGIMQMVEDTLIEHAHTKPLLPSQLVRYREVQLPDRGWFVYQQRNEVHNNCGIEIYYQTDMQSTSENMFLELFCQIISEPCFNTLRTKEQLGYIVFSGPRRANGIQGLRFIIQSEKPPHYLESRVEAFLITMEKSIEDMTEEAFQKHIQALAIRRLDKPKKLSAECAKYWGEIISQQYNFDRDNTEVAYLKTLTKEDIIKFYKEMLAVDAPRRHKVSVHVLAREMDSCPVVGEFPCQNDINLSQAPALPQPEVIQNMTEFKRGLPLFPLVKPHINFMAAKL
* hit, by the source's call.

SMILES | IDE exosite inh
C[C@@H]1CN([C@H](C)CO)C(=O)c2ccccc2-c2ccccc2CO[C@H]1CN(C)C(=O)Nc1ccc(-c2ccccc2)cc1 | -1.48
C/C=C/c1ccc([C@H]2[C@H](CO)N3CCCCN(S(=O)(=O)c4cccc(C)c4)C[C@@H]23)cc1 | 2.03
CCCN1C[C@@H](C)[C@H](OC)CN(C)C(=O)c2cc(NS(=O)(=O)c3ccccc3)ccc2OC[C@H]1C | 0.963
O=C(Cc1cccnc1)N1CC(=O)N2[C@@H](CO)[C@H](c3ccc(-c4cccc(F)c4)cc3)[C@@H]2C1 | -1.93
C[C@@H]1CCCCO[C@@H](CN(C)S(=O)(=O)c2cn(C)cn2)[C@@H](C)CN([C@@H](C)CO)C(=O)c2cc(NC(=O)Nc3cccc4ccccc34)ccc2O1 | -4.23*
CCC(=O)NC[C@@H]1[C@@H](c2ccc(C3=CCCC3)cc2)[C@H](CO)N1C(=O)C1CC1 | 3.56
COc1cccc(-c2ccc([C@@H]3[C@@H](CO)N4CCCCN(C(=O)NC(C)C)C[C@H]34)cc2)c1 | -6.62*
O=C(c1ccccc1)N1CC(=O)N2[C@H](CO)[C@H](c3ccc(/C=C/c4ccccc4)cc3)[C@H]2C1 | -8.37*
COc1ccc(-c2ccc([C@H]3[C@H](CO)N4CCCCN(C(=O)NC(C)C)C[C@@H]34)cc2)cc1 | -7.32*
COc1cccc(NC(=O)N2C[C@@H](O)COC[C@@H]3O[C@H](CC(=O)N(C)C)CC[C@H]32)c1 | -0.464
COCCN(C[C@H]1[C@H](c2ccccc2)[C@H](CO)N1C(C)=O)C(=O)c1ccncc1 | 1.25
C/C=C/c1ccc(C2[C@H]3CNC[C@@H]2N3C(=O)Nc2ccc3c(c2)OCO3)cc1 (stereo partly drawn) | -0.413
Cc1ccccc1-c1ccc(C2[C@@H]3CN(Cc4cncnc4)C[C@H]2N3)cc1 (stereo partly drawn) | -2.59
C/C=C/c1ccc([C@@H]2[C@H]3CN(C(=O)c4ccncc4)CC(=O)N3[C@H]2CO)cc1 | -0.28
COc1ccc(C#Cc2ccc([C@H]3[C@@H](CO)N4CCCCN(C(=O)Nc5ccccc5F)C[C@@H]34)cc2)cc1 | 1.65
COc1cccc(C#Cc2ccc([C@H]3[C@H](CO)N4C(=O)CN(C(=O)Cc5cccnc5)C[C@@H]34)cc2)c1 | -4.07*
COc1cccc(C#Cc2ccc([C@@H]3[C@H](C#N)N(C(=O)C4CCC4)[C@H]3CO)cc2)c1 | 4.18
CN1C(=O)c2cc(NS(C)(=O)=O)ccc2OC[C@@H]2O[C@@H](CC(=O)N3CCOCC3)CC[C@@H]21 | -5.06*
N#C[C@H]1[C@H](c2ccccc2)[C@@H](CO)N1C(=O)Cc1ccccn1 | 2.79
O=C(c1ccccc1)N1CC(=O)N2[C@H](C1)[C@@H](c1ccc(-c3ccccc3)cc1)[C@@H]2CO | -0.835
O=C(c1cccc(F)c1)N1CC(=O)N2[C@H](C1)[C@@H](c1ccc(-c3ccccc3F)cc1)[C@@H]2CO | -3.92*
C[C@@H]1CCCn2cc(nn2)COCCNC1=O | 0.486
Cc1cccc(-c2ccc([C@@H]3[C@@H](CO)N4C(=O)CN(C(=O)Cc5ccccn5)C[C@@H]34)cc2)c1 | -11.8*
Cc1ccccc1-c1ccc([C@H]2[C@@H](CO)N3CCCCN(S(=O)(=O)Cc4ccccc4)C[C@@H]23)cc1 | -1.65
C=C(C)C[C@H]1CCn2nncc2COCCNC1=O | -1.06
SMILES | IDE exosite inh
CN(C)CC#Cc1ccc([C@H]2[C@H]3CN(C(=O)Cc4cccnc4)CC(=O)N3[C@H]2CO)cc1 | 0.738
O=C(c1ccncc1)N1CC(=O)N2[C@H](CO)[C@@H](c3ccc(/C=C/c4ccccc4)cc3)[C@H]2C1 | -1.23
CCC(=O)N1CC(=O)N2[C@@H](CO)[C@@H](c3ccc(C#CC(C)C)cc3)[C@@H]2C1 | 0.669
OC[C@@H]1[C@@H](c2ccccc2)C2(CN(CC3CCOCC3)C2)N1Cc1cncnc1 | -0.857
CN(C)CC(=O)N1CC(=O)N2[C@@H](CO)[C@H](c3ccc(-c4ccc(C#N)cc4)cc3)[C@@H]2C1 | 2.82
O=C(c1cnccn1)N1CC(=O)N2[C@H](CO)[C@@H](c3ccc(/C=C/c4ccccc4)cc3)[C@@H]2C1 | -5.47*
COc1ccccc1NC(=O)N1CCCCN2[C@H](C1)[C@@H](c1ccc(-c3ccc(C)cc3)cc1)[C@@H]2CO | 3
CCCC#Cc1ccc([C@H]2[C@H]3CN(C(=O)c4ccccn4)CC(=O)N3[C@H]2CO)cc1 | 2.58
CN(C)C(=O)c1cccc(-c2ccc([C@@H]3[C@@H](CO)N4C(=O)CNC[C@@H]34)cc2)c1 | 0.0544
CN1C(=O)c2cc(NC(=O)c3ccc(C(F)(F)F)cc3)ccc2OC[C@H]2O[C@H](CC(=O)NCc3ccc4c(c3)OCO4)CC[C@@H]21 | -0.977
O=C(c1ccccn1)N1CC(=O)N2[C@H](C1)[C@H](c1ccc(-c3cccc(F)c3)cc1)[C@@H]2CO | 3.08
COCC(=O)N1CC(=O)N2[C@H](CO)[C@@H](c3ccc(C#CCc4ccccc4)cc3)[C@@H]2C1 | -2.96
COCC(=O)N1CC(=O)N2[C@H](CO)[C@H](c3ccc(-c4cccnc4)cc3)[C@H]2C1 | 2.57
CC(C)CC#Cc1ccc([C@@H]2[C@H]3CN(S(=O)(=O)c4cccc(F)c4)CC(=O)N3[C@H]2CO)cc1 | 0.301
O=C(Cc1ccncc1)N1C[C@@H]2N[C@H](C1)C2c1ccc(-c2ccccc2)cc1 (stereo partly drawn) | -3.06*
CN1CCN(C(=O)C[C@H]2C[C@@H]3c4cc(NS(C)(=O)=O)ccc4O[C@@H]3[C@@H](CO)O2)CC1 | -1.87
COc1ccccc1NC(=O)N[C@@H]1CC[C@H](CCNS(=O)(=O)c2ccc(Cl)cc2)O[C@@H]1CO | 0.369
COCC(=O)N1CC(=O)N2[C@H](C1)[C@H](c1ccc(-c3ccncc3)cc1)[C@@H]2CO | -0.78
CCCNC(=O)N1[C@@H](C#N)[C@@H](c2ccc(C#Cc3ccc(F)cc3)cc2)[C@@H]1CO | 5.37
COc1ccccc1NC(=O)N1CC(=O)N2[C@H](C1)[C@@H](c1ccc(C#CC(C)C)cc1)[C@@H]2CO | -1.12
CC(C)c1cn(CC[C@@H]2CC[C@@H](NS(=O)(=O)c3ccc(F)cc3)[C@@H](CO)O2)nn1 | 3.37
O=C(c1ccc(F)cc1)N1CC(=O)N2[C@H](CO)[C@H](c3ccc(C#CCC4CCCC4)cc3)[C@H]2C1 | -0.675
CO[C@H]1CC[C@H]2CCN(C)C(=O)[C@@H](C)N(C)C(=O)c3cccc(C#N)c3OC[C@H]1O2 | 1.38
Cn1cnc(S(=O)(=O)N2CCCCN3[C@H](CO)[C@@H](c4ccc(-c5ccccc5F)cc4)[C@H]3C2)c1 | 2.52
CCC(=O)N1CCCCN2[C@H](CO)[C@H](c3ccc(C#Cc4cccnc4)cc3)[C@H]2C1 | -3.19*
SMILES | IDE exosite inh
CC(C)CC#Cc1ccc([C@H]2[C@H]3CN(C(=O)Nc4ccc(F)cc4)CC(=O)N3[C@H]2CO)cc1 | 4.23
COc1ccccc1-c1ccc([C@H]2[C@@H](C#N)N(C(=O)C3CCOCC3)[C@H]2CO)cc1 | -6.87*
C[C@@H]1CN([C@@H](C)CO)C(=O)c2cc(N(C)C)ccc2O[C@@H](C)CCCCO[C@@H]1CN(C)Cc1ccc(C(=O)O)cc1 | 1.15
CCCC#Cc1ccc([C@H]2[C@@H](CO)N3C(=O)CN(C(=O)c4ccccn4)C[C@H]23)cc1 | 3.07
C[C@H]1CN([C@@H](C)CO)C(=O)c2cc(/C=C/c3ccccc3)cnc2O[C@H]1CN(C)S(=O)(=O)c1ccccc1F | 0.0648
CCCC#Cc1ccc([C@@H]2[C@H](CO)N3CCCCN(Cc4cncnc4)C[C@@H]23)cc1 | 0.0514
